HttQ103 aggreg: mutant huntingtin aggregation inhibition | Potency, µM (titrated, usually from 46.1 µM), without a hit: top-dose activity change, negative = inhibition, hits mostly inhibitors | AID 1688 | PC12 HttQ103-GFP aggregates, Acumen cytometry, 40 h | 1.1% of 220,000 active; further: potency means the concentration at half of the fitted maximal effect; on the % scale 0 is the no-effect control and ±100 the full control effect; nearly all actives have a fitted effect of over 60% in size
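Aggregates are detected as GFP objects 1–25 µm with signal 6 STDEV over background in lysates of induced PC12 cells. These carry Huntingtin exon 1 with 103 glutamines fused to GFP under an ecdysone promoter; compounds titrated.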
HTT ATP protect: protects HTT-Q103 PC12 cells, measured by ATP; Potency, µM (highest dose often 56.4 µM), inactives show cytoprotection (ATP increase), usual class: activators; AID 1471; PC12 HTT-Q103 induced, cytoprotection, ATP luminescence, 40 h; 0.14% of 230,000 active; further: potency means the concentration at half of the fitted maximal effect; % of control where 0% means no effect; nearly all actives have a fitted effect of over 45% in size
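Rat PC12, Q103 Htt exon1-GFP fusion, ecdysone promoter; tebufenozide inducer 100 nM final; compound titration; qHTS, 1500 cells/well; ATPlite luminescent read.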
PNC inhibitor: perinucleolar compartment assembly inhibition. activity change (PNC), negative = inhibition, % at 10 µM. 3.1% of 140,000 active. PC3M PTB-GFP, PNC prevalence imaging, 16 h; active compounds read low;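 active means readout at or below -70, meaning at least 70% loss of cells showing the perinucleolar compartment, a nuclear body marking cancer cells; inconclusive means readout between -30 and a set limit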;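 further: plate controls were DMSO wells for no effect and camptothecin positive control wells for full effect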
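PC3M cells stably expressing PTB-GFP, 750–1000 cells/well, treated 16 h at 37 °C with compound (23 nl of library stock), in duplicate. After paraformaldehyde fixation and Hoechst stain, imaged at 20x; PNC prevalence scored by image analysis.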
Starred values were filed as active, the others as inactive; ? = inconclusive; / = not tested or not shown; [ ] = dose if it differs, or a comment. Only a selection was taken, and hits are over-represented in it overall. Unless noted, the call rests on the fitted dose curve; in most records, active means well fitted curve in the direction sought with a large enough effect; inconclusive means small, poorly fitted or top-dose-only effect, or another doubt; inactive means no such curve, though single readings can be large; an effect the other way counts as inactive or inconclusive.

SMILES | HttQ103 aggreg | HTT ATP protect | PNC inhibitor
COc1cc(/C=N/NC(=O)c2cccnc2)ccc1OS(=O)(=O)c1ccc(F)cc1 | -20% | 4%[10 µM] | -4
COc1cc2[nH]c3c(N4CCN(c5ccccn5)CC4)ncnc3c2cc1OC | 20µM* | -165%[0.074 µM] | 23
O=C(NC(=Nc1nc2ccccc2o1)NC(=O)c1ccccc1)c1ccccc1 | -12% | / | ?
CCn1nc(C(=O)OCC(=O)Nc2ncc(Cl)c(C)c2Cl)c2ccccc2c1=O | -15% | 12%[10 µM] | ?
COCCCn1c(SCC(=O)NCc2ccccc2)nc2ccccc2c1=O | -13% | 0%[10 µM] | -100*
Cc1cc(NC(=O)c2cccc(S(=O)(=O)N3c4ccccc4CC3C)c2)no1 (configuration not stated) | -6%[9.22 µM] | 5%[10 µM] | /
N#Cc1cn(Cc2cccc(Cl)c2)c2ccccc12 | ? | -24% | -103*
COc1ccccc1NS(=O)(=O)c1cccc(C(=O)OCc2nc3ccccc3s2)c1 | -1% | 4%[10 µM] | -8
CSc1c(CC(=O)Nc2ccccc2Cl)n(Cc2ccccc2)c2ccccc12 | 5% | -15% | 6
O=C(Nc1ccccc1)Nc1ccc(Cl)c([N+](=O)[O-])c1 | 13µM* | -9%[0.074 µM] | 75
COC(=O)c1ccccc1NC(=O)c1ccccc1SC | -13% | -6%[1.9 µM] | 18
CCn1c(=O)c(C(=O)Nc2nc3ccccc3[nH]2)c(O)c2ccccc21 | 10µM* | -35% | 1
COC(=O)c1cc(Cl)c(NC(=O)c2ccc(F)cc2)cc1OC | 10% | 17%[10 µM] | 68
c1ccc(Cn2c(Nn3cnnc3)nc3ccccc32)cc1 | -10% | 3% | 18
CCC(=O)NCCn1c(C)cc2ccccc21 | -17% | -6%[10 µM] | 42
COc1cccc(Nc2nc3ccccc3nc2NS(=O)(=O)c2cccs2)c1 | 14µM* | -77% | 7
CN(C)c1ccc2c(c1)OC(N)=C(C#N)C2c1cccc(F)c1 (configuration not stated) | ? | -93% | -85*
CCCNC(=S)N1CCC(C(=O)c2ccc(OC)cc2)CC1 | 7% | 26%[10 µM] | -2
COc1cc(C=O)ccc1OS(=O)(=O)c1ccccc1[N+](=O)[O-] | 9% | 11%[10 µM] | 22
CCOC(=O)N1CCN(c2ncnc3c2[nH]c2ccc(OC)cc23)CC1 | 12% | -14% | 3
CCN1CCCC1CNC(=O)c1cc(S(=O)(=O)CC)c(N)cc1OC (configuration not stated) | / | 12% | /
CCOC(=O)c1ccccc1NC(=O)c1ccccc1SC | -14% | -32% | -80*
CN(C)C(=O)c1ccc(-c2nc(-n3ccnc3)c3ccccc3n2)cc1 | / | -81% | /
CC(C)Nc1ncnc2ccc(Br)cc12 | 6.3µM* | / | 26
CC(=O)Nc1sc(N/N=C/c2ccccc2F)nc1-c1ccc(C)cc1 | 13%[9.22 µM] | 13%[10 µM] | /
SMILES | HttQ103 aggreg | HTT ATP protect | PNC inhibitor
CC1(OC(=O)c2cnc3ccccc3n2)C(=O)C=C2C=C(C3CC3)OC=C2C1=O (configuration not stated) | / | -5% | /
O=C(Nc1ccc(Cl)cc1)/C(=C/c1ccc([N+](=O)[O-])cc1)c1nc2ccccc2s1 | 7.1µM* | -197% | /
O=C(C1=C[C@H](C2CCCCC2)C[C@H](OCCCCO)O1)N1CCN(Cc2ccccc2)CC1 | 14%[9.22 µM] | 21%[10 µM] | /
CC(C)CC(OC(=O)c1cccs1)C(=O)NCc1ccco1 (configuration not stated) | 18% | 4%[1.9 µM] | -18
O=C(C(=O)N1CCc2ccccc2C1)c1cn(CC(=O)N2CCCCC2)c2ccccc12 | 18% | 10%[10 µM] | -12
Cc1ccc(C(=O)Nc2cccc(Oc3ccccc3)c2)o1 | -22%[1.84 µM] | -36% | 24
COCCNc1oc(-c2ccccc2Cl)nc1C#N | ? | -19% | 26
CN(C)c1ccc(C(=O)c2ccc(N(C)C)c3ccccc23)cc1 | ? | -79%[1.9 µM] | -103*
C(=N\Nc1nc2ccccc2[nH]1)/c1ccc2ncccc2c1 | -1%[9.22 µM] | -32%[10 µM] | /
CCc1nc2ccccc2c(=O)n1NC(=O)c1c(O)c2ccccc2n(CC)c1=O | 3%[9.22 µM] | 21%[10 µM] | /
CC(C)c1cc[n+](-c2nc([O-])sc2C=O)cc1 | 16% | -17%[10 µM] | 8

Compound activity (PubChem BioAssay)
